Laboratory results from PubChem BioAssay.
Unmarked numbers belong to inactive results.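 The calls were made as follows: active = GFP response above 150% of the DMSO level; inconclusive = fewer than 70 events counted for a yeast strain; inactive = the rest.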

Test: AGP1-GFP expression modulators, hit retest, confirmation, cell-based, flow cytometry, S. cerevisiae, cherry picks (AID 2273);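 also: median GFP channel fluorescence over the whole cell population gate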
Settings: S. cerevisiae AGP1-GFP strain, 3 h, at 10 µM

SMILES	GFP response, % of DMSO [%]
CN(C)CCN(Cc1ccccc1)c1ccccn1	103
CC(=O)[C@H]1CC[C@H]2[C@@H]3CCC4=CC(=O)CC[C@]4(C)[C@H]3[C@H](O)C[C@]12C	100
COc1cc(/C=C/C(=O)CC(=O)/C=C/c2ccc(O)c(OC)c2)ccc1O	98.7
c1cnc2c(c1)ccc1cccnc12	102
C[C@]12CCC(=O)C=C1CC[C@@H]1[C@@H]2[C@@H](O)C[C@@]2(C)[C@H]1CC[C@]2(O)C(=O)CO	99.2
CN1CCN2c3ccccc3Cc3ccccc3C2C1 (centres undefined)	97.6
CCOC(=O)C(Cc1cc(C(C)=O)ccc1OC(C)C)C(=O)OCC	90.8
c1ccc2c(c1)CCOC2CNCCCN1CCCCC1 (centres undefined)	98.5
CN/C(=C/[N+](=O)[O-])NCCSCc1ccc(CN(C)C)o1	99.3
Nc1[nH]c(=O)ncc1F	78.5
Cc1ccc2[nH]c3c(c2c1)CCNC3=O	95
CC(C)CC(=O)Nc1ccc2oc(-c3ccncc3)nc2c1	95.9
CCCCN(CCCC)CCCOC(=O)c1ccc(N)cc1	94.5
O=[N+]([O-])c1ccc(O)c2ncccc12	128
CC(=O)Nc1ccc(S(=O)(=O)c2ccc(N)cc2)cc1	105
N=c1nc(N2CCCCC2)cc(N)n1O	98.9
O=C(O)CCNC(=O)c1ccccc1	104
O=c1cc(-c2ccccc2)oc2cc(OCc3ccccc3)cc(O)c12	98.9
O=C(O)Cc1ccc(-c2ccccc2)cc1	100
